Earlier results as cited in PubChem BioAssay AID977608.
Screen size: about 4,300 compounds; about 4,300 (100%) were called active. Cut-off not given; nearly all actives show IC50 up to about 1400 µM. So high a share suggests a set chosen from earlier hits. This is one part of the list.

Assay: protein-ligand inhibition affinities from structures – PDB-derived complexes (AID 977608)

O=C(NO)c1ncc(-c2ccccc2Cl)o1
IC50 (literature IC50, protein: METHIONINE AMINOPEPTIDASE, PDB entry 4a6w): 1900 nM (active)

Cc1ccc(OC[C@@H](O)CNC2Cc3ccccc3C2)cc1C
IC50 (literature IC50, protein: Endochitinase CTS1, PDB entry 4txe): 2400 nM (active)

C1=CC1c1[nH]nc2nccc(-c3ccco3)c12
IC50 (literature IC50, protein: CHECKPOINT KINASE 2, PDB entry 4bdj): 7200 nM (active)

O=C(NCc1ccc(S(=O)(=O)C2CCN(C3CCOCC3)CC2)cc1)n1cc2ccncc2c1
IC50 (literature IC50, protein: Nicotinamide phosphoribosyltransferase, PDB entry 4kfp): 10 nM (active)

C[C@H](C(=O)O)c1ccc2c(c1)[nH]c1ccc(Cl)cc12
IC50 (literature IC50, protein: Fatty-acid amide hydrolase 1, PDB entry 4do3): 79000 nM (active)

Nc1nc(Nc2ccc(S(N)(=O)=O)cc2)sc1C(=O)Nc1c(F)cccc1F
IC50 (literature IC50, protein: Cyclin-dependent kinase 2, PDB entry 3r9h): 100000 nM (active)

Nc1nc(Nc2ccc(S(N)(=O)=O)cc2)sc1C(=O)Nc1cccc(F)c1
IC50 (literature IC50, protein: Cyclin-dependent kinase 2, PDB entry 3r9d): 71000 nM (active)

Nc1nc(Nc2ccc(S(N)(=O)=O)cc2)sc1C(=O)Nc1cc(F)cc(F)c1
IC50 (literature IC50, protein: Cyclin-dependent kinase 2, PDB entry 3r9o): 100000 nM (active)

Oc1ccc(Nc2nc(-c3ccc(Cl)cc3)cs2)cc1
IC50 (literature IC50, protein: Sphingosine kinase 1, PDB entry 3vzd): 500 nM (active)

Cc1nc2ccc(Br)cc2c(-c2ccc(Cl)cc2)c1[C@H](OC(C)(C)C)C(=O)O
IC50 (literature IC50, protein: Gag-Pol polyprotein (A128T mutation), PDB entry 4gvm): 780 nM (active) | IC50 (literature IC50, protein: Gag-Pol polyprotein, PDB entry 4gw6): 630 nM (active)

NC(N)c1ccc(CNC(=O)[C@@H]2CCN2C(=O)[C@H](NCC(=O)O)C2CCCCC2)cc1
IC50 (literature IC50, protein: bovine trypsin, PDB entry 1k1p): 11.9 nM (active)

CNC(=O)[C@H](Cc1cnc[nH]1)NC(=O)CN(CCCc1ccccc1)CC(=O)O
IC50 (literature IC50, protein: human insulin degrading enzyme (ide), PDB entry 4gs8): 100 nM (active)

O=c1ccn([C@@H]2O[C@H](CO[P+](O)(O)O[P+](O)(O)O)[C@@H](O)[C@H]2O)c(=O)[nH]1
IC50 (literature IC50, protein: human O-GlcNAc transferase and a thioglycopeptide, PDB entry 4gz3): 1800 nM (active)

O=c1ccn([C@H]2C[C@H](O)[C@@H](CO[P+](O)(O)N[P+](O)(O)O[P+](O)(O)O)O2)c(=O)[nH]1
IC50 (literature IC50, protein: Human dUTPase, PDB entry 3ehw): 15200 nM (active)

COc1cc(Nc2ncc(F)c(Nc3ccc4c(n3)N(CO[P+](O)(O)O)C(=O)C(C)(C)O4)n2)cc(OC)c1OC
IC50 (literature IC50, protein: Bromodomain-containing protein 4 BRD4-1, PDB entry 4o75): 21000 nM (active)

COc1nc2c(Nc3ccccc3C(C)(C)C)c(C(=O)O)cnc2cc1-c1c(C)noc1C
IC50 (literature IC50, protein: BROMODOMAIN-CONTAINING PROTEIN 4, PDB entry 4bw3): 500 nM (active)

Cc1noc(C)c1-c1ccc2c(Nc3ccccc3C(C)(C)C)c(C(=O)O)cnc2c1
IC50 (literature IC50, protein: BROMODOMAIN-CONTAINING PROTEIN 4, PDB entry 4bw1): 1260 nM (active)

Cc1noc(C)c1-c1ccc2c(Nc3ccccc3C(C)(C)C)c(C(=O)O)cnc2n1
IC50 (literature IC50, protein: BROMODOMAIN-CONTAINING PROTEIN 4, PDB entry 4bw2): 6310 nM (active)

CCc1cc(Sc2ncc(C(=O)O)[nH]2)nc([C@H]2CCCC[C@@H]2C(=O)NCc2ccc(Cl)c(Cl)c2)n1
IC50 (literature IC50, protein: Phosphopantetheine adenylyltransferase, PDB entry 4nah): 490 nM (active)

CCc1cc(-c2nc(O)c(C(N)=O)c(=O)[nH]2)nc([C@H]2CCCC[C@@H]2C(=O)NCc2ccc(Cl)c(Cl)c2)n1
IC50 (literature IC50, protein: Phosphopantetheine adenylyltransferase, PDB entry 4nau): 0.87 nM (active)

COc1cc(OC)nc(C2CCCCC2C(=O)NCc2ccc(Cl)c(Cl)c2)n1 (configuration not stated)
IC50 (literature IC50, protein: Phosphopantetheine adenylyltransferase, PDB entry 4nat): 330 nM (active)

N[C@@H](C(=O)O)[C@H](O)[C@@]1(C(=O)O)CC[C@H](C[C@H](NC(=O)c2cc(Cl)c(O)c(Cl)c2)C(=O)O)N1
IC50 (literature IC50, protein: Glutamate receptor 2, PDB entry 4gxs): 100000 nM (active)

OS(O)(O)c1cc(N=C=S)ccc1/C=C/c1ccc(N=C=S)cc1S(O)(O)O
IC50 (literature IC50, protein: human soluble Adenylyl Cyclase TYPE 10, PDB entry 4clz): 43000 nM (active)

O=C(NCCCNCc1cc(Cl)cc(Cl)c1)Nc1ccccc1O
IC50 (literature IC50, protein: Trypanosoma brucei methionyl-tRNA synthetase, PDB entry 4mw0): 39 nM (active)

CC[C@H](C)[C@H](NC(=O)[C@H](CC(N)=O)NC(=O)[C@H](Cc1ccccc1)NC(=O)[C@H](Cc1c[nH]c2ccccc12)NC(=O)[C@H](CC(N)=O)NC(C)=O)C(=O)N[C@H](C(=O)N[C@@H](CC(N)=O)C(=O)N[C@]1(C)CCCCCC[C@@](C)(C(=O)N[C@H](C(=O)N[C@@H](CCNC(=O)CNC(=O)[C@@H](N)CO[P+](O)(O)O)C(=O)N[C@@H](CCCCN)C(=O)N[C@@H](CCCCN)C(=O)N[C@@H](CCCCN)C(=O)O)[C@@H](C)CC)NC(=O)[C@H](Cc2c[nH]c3ccccc23)NC(=O)[C@H](CC(C)C)NC1=O)[C@@H](C)O
IC50 (literature IC50, protein: HIV-1 neutralizing antibody 4E10 Fab, PDB entry 4ngh): 30 nM (active)

CC[C@H](C)[C@H](NC(=O)[C@H](CC(N)=O)NC(=O)[C@H](Cc1ccccc1)NC(=O)[C@H](Cc1c[nH]c2ccccc12)NC(=O)[C@H](CC(N)=O)NC(C)=O)C(=O)N[C@H](C(=O)N[C@@H](CC(N)=O)C(=O)N[C@]1(C)CCCCCC[C@@](C)(C(=O)N[C@H](C(=O)N[C@@H](CCCCN)C(=O)N[C@@H](CCCCN)C(=O)N[C@@H](CCCCN)C(=O)N[C@@H](CCCCN)C(=O)O)[C@@H](C)CC)NC(=O)[C@H](Cc2c[nH]c3ccccc23)NC(=O)[C@H](CC(C)C)NC1=O)[C@@H](C)O
IC50 (literature IC50, protein: HIV-1 neutralizing antibody 4E10 Fab, PDB entry 4nhc): 46 nM (active)
